# Screening data deposited in PubChem by National Center for Advancing Translational Sciences (NCATS).
# JMJD2A Tudor inh = blocks the human JMJD2A Tudor domain | O75164 | AlphaScreen JMJD2A-Tudor / H3K4me3 peptide binding | Potency, µM (titrated, usually from 114 µM), for inactives: at the highest dose activity change, negative = inhibition, usual class: inhibitors | 390,000 tested, 4.4% active | AID 504339; further: potency means the concentration at half of the fitted maximal effect; on the % scale 0 is the no-effect control and ±100 the full control effect; nearly all actives have a fitted effect of over 50% in size
# L3MBTL1 inh = blocks human L3MBTL1 | Q9Y468 | AlphaScreen L3MBTL1–H3K9me1 peptide binding | Potency, µM (series often up to 57.1 µM), for the others: at the highest dose activity, negative = inhibition, most hits filed as inhibitors | 230,000 tested, 0.66% active | AID 485360; further: potency means the concentration at half of the fitted maximal effect; on the % scale 0 is the no-effect control and ±100 the full control effect; nearly all actives have a fitted effect of over 60% in size
#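 AlphaScreen proximity signal between nickel-chelate acceptor and streptavidin donor beads (final 10 ug/mL) reports binding of 50 nM L3MBTL1 to 75 nM biotin-H3 K9me1 peptide; complex incubated with compounds 30 min at room temperature; cefsulodin titration as control.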
# Sfp PPTase inh = inhibitors of Bacillus subtilis Sfp phosphopantetheinyl transferase; Biochemical Sfp PPTase activity, qHTS; Potency, µM, for the others: largest response in the series, negative = inhibition, hits mostly inhibitors; AID 1490; Q9F4F7; 310,000 tested, 3.5% active;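 further: the enzyme is Sfp with the accession as filed and its product quenches rhodamine fluorescence; potency means the concentration at half of the fitted maximal effect; 0% = enzyme reaction without inhibitor and -100% = no enzyme wells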
#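 Step 1, compound plus 15 nM Sfp-PPTase, 15 min, room temperature. Step 2, add rhodamine-CoA (5 uM) and BHQ-2-YbbR (12.5 uM). Step 3, read 525/598 nm fluorescence at 0 and 30 min.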
# G9a inh-1 = inhibitors of human histone lysine methyltransferase G9a | Q96KQ7 | G9a H3K9 monomethylation, AlphaScreen, 2 h | Potency, µM (titrated, usually from 102 µM), without a hit: at the top dose activity, negative = inhibition, usual class: inhibitors | 350,000 tested, 8.8% active | AID 504332; further: potency means the concentration at half of the fitted maximal effect; on the % scale 0 is the no-effect control and ±100 the full control effect; nearly all actives have a fitted effect of over 75% in size
#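 Enzyme 20 nM + cpd, 15 min RT; add b-H3K9 pep 500 nM / SAM 20 uM; 2 h RT; anti-H3K9me1 Ab 0.5 ug/mL + SA donor / anti-rabbit acceptor beads 20 ug/mL each, 10 min; AlphaScreen read.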
# BAZ2B block = blocks human BAZ2B | Q9UIF8 | 360,000 tested, 4.4% active | Potency, µM (series often up to 114 µM), for inactives: at the top dose activity change, negative = inhibition, hits mostly inhibitors | AID 504333 | AlphaScreen BAZ2B-H3K14Ac peptide displacement; further: potency means the concentration at half of the fitted maximal effect; on the % scale 0 is the no-effect control and ±100 the full control effect; nearly all actives have a fitted effect of over 60% in size
# Target sequence (Q9UIF8 whole entry, looked up): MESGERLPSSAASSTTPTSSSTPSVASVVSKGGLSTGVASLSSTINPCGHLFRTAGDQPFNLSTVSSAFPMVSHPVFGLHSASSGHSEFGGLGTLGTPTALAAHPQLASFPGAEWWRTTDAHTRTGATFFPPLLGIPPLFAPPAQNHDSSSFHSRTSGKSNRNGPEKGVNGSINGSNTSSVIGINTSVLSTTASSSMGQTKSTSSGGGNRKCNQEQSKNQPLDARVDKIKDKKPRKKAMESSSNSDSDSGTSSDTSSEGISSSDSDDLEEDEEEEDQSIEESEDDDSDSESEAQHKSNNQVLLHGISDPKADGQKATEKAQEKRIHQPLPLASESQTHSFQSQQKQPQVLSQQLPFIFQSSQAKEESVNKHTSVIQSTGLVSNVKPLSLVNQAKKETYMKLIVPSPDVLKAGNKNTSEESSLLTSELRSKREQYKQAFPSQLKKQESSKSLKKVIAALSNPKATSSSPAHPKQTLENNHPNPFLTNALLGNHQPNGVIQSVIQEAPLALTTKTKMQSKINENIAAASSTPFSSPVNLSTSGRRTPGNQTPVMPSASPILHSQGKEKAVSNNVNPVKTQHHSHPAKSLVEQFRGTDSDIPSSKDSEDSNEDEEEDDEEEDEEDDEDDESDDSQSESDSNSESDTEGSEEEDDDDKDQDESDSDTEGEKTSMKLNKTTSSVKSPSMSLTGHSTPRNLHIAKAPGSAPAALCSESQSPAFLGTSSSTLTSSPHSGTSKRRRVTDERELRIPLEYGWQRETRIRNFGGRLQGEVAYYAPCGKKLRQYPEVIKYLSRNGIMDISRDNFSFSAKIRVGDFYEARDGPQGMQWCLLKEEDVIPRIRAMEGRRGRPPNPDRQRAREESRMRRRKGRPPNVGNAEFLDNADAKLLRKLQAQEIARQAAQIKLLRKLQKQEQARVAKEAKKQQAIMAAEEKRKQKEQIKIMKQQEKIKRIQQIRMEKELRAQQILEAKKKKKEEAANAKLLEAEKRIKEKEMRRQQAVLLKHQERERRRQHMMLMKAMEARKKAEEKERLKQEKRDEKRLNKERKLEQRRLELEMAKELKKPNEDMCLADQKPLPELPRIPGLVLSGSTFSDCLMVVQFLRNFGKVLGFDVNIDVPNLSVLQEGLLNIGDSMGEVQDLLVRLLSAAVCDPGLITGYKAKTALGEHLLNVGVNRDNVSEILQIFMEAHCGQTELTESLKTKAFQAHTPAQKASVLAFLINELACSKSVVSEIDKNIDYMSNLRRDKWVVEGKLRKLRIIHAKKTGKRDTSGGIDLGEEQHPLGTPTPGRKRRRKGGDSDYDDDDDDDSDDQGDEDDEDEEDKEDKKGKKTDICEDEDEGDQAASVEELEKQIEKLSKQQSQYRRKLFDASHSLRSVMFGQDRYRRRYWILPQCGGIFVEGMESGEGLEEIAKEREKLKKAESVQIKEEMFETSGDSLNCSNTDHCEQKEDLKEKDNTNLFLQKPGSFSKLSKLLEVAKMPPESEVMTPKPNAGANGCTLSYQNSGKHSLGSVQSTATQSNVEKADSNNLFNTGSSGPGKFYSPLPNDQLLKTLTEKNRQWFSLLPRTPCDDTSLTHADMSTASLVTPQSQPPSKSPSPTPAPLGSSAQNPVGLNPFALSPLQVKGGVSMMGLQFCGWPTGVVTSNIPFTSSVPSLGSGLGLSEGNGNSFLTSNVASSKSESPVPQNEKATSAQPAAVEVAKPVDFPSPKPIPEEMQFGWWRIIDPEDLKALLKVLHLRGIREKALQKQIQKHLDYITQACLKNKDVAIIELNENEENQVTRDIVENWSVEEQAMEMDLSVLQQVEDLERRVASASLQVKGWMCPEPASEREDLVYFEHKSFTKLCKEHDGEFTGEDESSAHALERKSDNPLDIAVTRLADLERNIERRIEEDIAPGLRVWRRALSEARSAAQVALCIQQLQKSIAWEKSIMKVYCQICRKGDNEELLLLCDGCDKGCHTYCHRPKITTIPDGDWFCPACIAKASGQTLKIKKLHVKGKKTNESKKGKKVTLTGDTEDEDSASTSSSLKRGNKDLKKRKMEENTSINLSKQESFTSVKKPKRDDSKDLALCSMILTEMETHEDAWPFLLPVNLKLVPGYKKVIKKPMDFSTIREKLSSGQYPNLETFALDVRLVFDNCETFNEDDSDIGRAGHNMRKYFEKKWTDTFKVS
#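 BAZ2B (50 nM) with biotin-H3(5-23)K14Ac peptide (50 nM) in PBS pH 7.4, 0.01% Tween-20, preformed 30 min, then compound 30 min at room temperature; top concentration 110uM. AlphaScreen streptavidin donor/nickel chelate acceptor beads (10 ug/mL final), 20 min dark, signal read.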
# HP1b chromo inh = inhibitors of HP1-beta chromodomain binding to methylated histone tails; P83916; AlphaScreen HP1-beta / biotin-H3K9me3 peptide binding; Potency, µM (titrated, usually from 114 µM), inactives show at the top dose activity change, negative = inhibition, usual class: inhibitors; 390,000 tested, 0.56% active; AID 540317; further: potency means the concentration at half of the fitted maximal effect; nearly all actives have a fitted effect of over 70% in size
#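 AlphaScreen: HP1-beta (50 nM) preformed 30 min with biotin-H3(1-18)K9me3 peptide (50 nM) in PBS pH 7.4, 0.01% Tween-20. Compound added for 30 min at RT, then streptavidin donor/nickel chelate acceptor beads (10 ug/mL) for 30 min.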
# JMJD2E confirm = confirmation of inhibitors of human JMJD2E demethylase; shares compounds with JMJD2A Tudor inh; Recombinant JMJD2E, FDH-coupled NADH fluorescence (FDH is formaldehyde dehydrogenase); Potency, µM (titrated, usually from 56.8 µM), for the others: top-dose activity change, negative = inhibition, usual class: inhibitors; 140 tested, 93% active; AID 2677
# FDH inh = counter-screen for JMJD2E inhibitors: Pseudomonas putida formaldehyde dehydrogenase; 140 tested, 10% active; FDH enzyme assay, NADH fluorescence kinetic; shares compounds with JMJD2A Tudor inh; Potency, µM (doses to about 56.7 µM), without a hit: at the top dose activity, negative = inhibition, actives largely listed as inhibitors
# G9a inh-2 = confirmation of human histone methyltransferase G9a inhibitors. 370 tested, 89% active. Potency, µM, hits mostly inhibitors. G9a H3K9 monomethylation, AlphaScreen, 2 h. AID 588344. shares compounds with JMJD2A Tudor inh; further: potency means the concentration at half of the fitted maximal effect; nearly all actives have a fitted effect of over 65% in size
# RGS4 inh = confirmation of human RGS4 inhibitors | AID 602388 | 25 tested, 80% active | shares compounds with JMJD2A Tudor inh | Potency, µM, actives largely listed as inhibitors | RGS4 GAP activity, Transcreener GDP fluorescence polarization
# An asterisk follows results filed as active; ? = inconclusive; . = no result shown; [ ] = remark or other dose. Sampled rows, rich in hits. Any-hit rate of the full collection: about 12%. The call rests on the fitted dose curve; in most records, active means well fitted curve in the direction sought with a large enough effect; inconclusive means small, poorly fitted or top-dose-only effect, or another doubt; inactive means no such curve, though single readings can be large; an effect the other way counts as inactive or inconclusive.
SMILES,JMJD2A Tudor inh,L3MBTL1 inh,Sfp PPTase inh,G9a inh-1,BAZ2B block,HP1b chromo inh,G9a inh-2,others
COc1cccc(-n2cnc(=O)c3cccnc32)c1,-3%,5%,8%,5%[59 µM],2%,37%,.,
CCN(c1ccc(NC(=O)CCc2nc3sc4c(c3c(=O)[nH]2)CCCC4)cc1)C(C)C,?,?,.,2.2µM*,-33%,-21%,2.2*,
CC(C)c1ccc(N2C(=O)CC(Sc3ncn[nH]3)C2=O)cc1 (stereo not given),7.1µM*,.,56µM*,1.3µM*,5%,-73%,.,JMJD2E confirm=5.6µM*;FDH inh=0.25µM*
Cc1nc(NC(=O)CSc2ccccc2N)sc1C,-18%,.,-21%,?,-39%,1%,18*,
COC(=O)c1ccc(NC(=O)CCc2c(C)nn(-c3ccc(N4CCCCC4)nn3)c2C)cc1,?,.,.,-1%[59 µM],-34%,47%,.,
O=S(=O)(NCCNS(=O)(=O)c1cccs1)c1cccs1,-9%,9%,20%,65%[59 µM],-28%,44%,.,
O=C(/C=C/c1ccccc1Cl)N(Cc1ccc(Cl)cc1)C1CCS(=O)(=O)C1 (stereo not given),-17%,1%,-6%,-10%[59 µM],-4%,29%,.,
Cc1ccc(-c2nnc(SCc3ccccc3)o2)cc1,193%,.,.,5%[59 µM],356%,71%,.,
CC(=O)c1ccc(NC(=O)CSc2ccc(-c3cccs3)nn2)cc1,?,.,.,2.8µM*,-21%,28%,6.3*,
CC(=O)Nc1nc(SCc2ccc(Cl)cc2Cl)n[nH]1,-19%,1%,11%,0%[59 µM],-20%,37%,.,
CC(=O)Nc1ccc(/C=C/C(=O)c2ccc(-n3nncc3-c3ccccc3)cc2)cc1,-33%[57.1 µM],.,.,.,.,-8%[57 µM],.,
COc1ccc(CSc2nnnn2Cc2ccccc2)cc1OC,-14%,.,0%,1%[12.7 µM],-2%,0%,.,
O=C(Cn1c(=O)n(-c2ccccc2Cl)c(=O)c2sc3ccccc3c21)NC1CCCC1,-16%,.,.,9%[59 µM],-11%,10%,.,
O=C(CC1Sc2ncnn2C1=O)Nc1ccc(Br)cc1 (stereo not given),25µM*,3%,50µM*,2µM*,-2%,?,0.18*,JMJD2E confirm=4µM*;FDH inh=0.28µM*
COc1ccc(C)cc1NC(=O)C(NCC(O)c1ccccc1)c1ccccc1 (stereo not given),10µM*,.,?,2.8µM*,22µM*,?,14*,
S=C(NCCc1cnc[nH]1)NC1CCCC1,-23%,4%,5%,-6%,-14%,56%,.,
CCOc1ccc(NC(=O)CN2CCN(CC(=O)Nc3ccccc3OCC)CC2)cc1,-6%,.,.,3%[59 µM],0%,27%[57 µM],.,
C=CCOc1c(Cl)cc(CNc2ccc(N(C)C)cc2)cc1OC,18µM*,13µM*,3.5µM*,1.8µM*,25µM*,16µM*,5.6*,
CCc1ccc(C(=O)CC2(O)C(=O)N(Cc3ccc(C)cc3)c3ccccc32)cc1 (stereo not given),40µM*,.,.,5.6µM*,10µM*,?,.,RGS4 inh=24*
